# Measured values from article PMC4336329 (PLoS ONE, 2015).
# About 14,000 (4.5%) of roughly 310,000 compounds showed an effect of 50% or more. The effect is printed as a negative number. The sample as a whole holds a higher share of strong results than the screen did.
# Target: human ether-à-go-go-related gene (hERG) potassium channel (human, UniProt Q12809)
# Test: primary screen, population patch clamp on CHO cells stably expressing hERG; higher = less effect of the substance
# 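Note: peak tail current of the secondary pulse compared with the same well before compound.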
# Chain of human ether-à-go-go-related gene (hERG) potassium channel (Q12809 whole entry, looked up): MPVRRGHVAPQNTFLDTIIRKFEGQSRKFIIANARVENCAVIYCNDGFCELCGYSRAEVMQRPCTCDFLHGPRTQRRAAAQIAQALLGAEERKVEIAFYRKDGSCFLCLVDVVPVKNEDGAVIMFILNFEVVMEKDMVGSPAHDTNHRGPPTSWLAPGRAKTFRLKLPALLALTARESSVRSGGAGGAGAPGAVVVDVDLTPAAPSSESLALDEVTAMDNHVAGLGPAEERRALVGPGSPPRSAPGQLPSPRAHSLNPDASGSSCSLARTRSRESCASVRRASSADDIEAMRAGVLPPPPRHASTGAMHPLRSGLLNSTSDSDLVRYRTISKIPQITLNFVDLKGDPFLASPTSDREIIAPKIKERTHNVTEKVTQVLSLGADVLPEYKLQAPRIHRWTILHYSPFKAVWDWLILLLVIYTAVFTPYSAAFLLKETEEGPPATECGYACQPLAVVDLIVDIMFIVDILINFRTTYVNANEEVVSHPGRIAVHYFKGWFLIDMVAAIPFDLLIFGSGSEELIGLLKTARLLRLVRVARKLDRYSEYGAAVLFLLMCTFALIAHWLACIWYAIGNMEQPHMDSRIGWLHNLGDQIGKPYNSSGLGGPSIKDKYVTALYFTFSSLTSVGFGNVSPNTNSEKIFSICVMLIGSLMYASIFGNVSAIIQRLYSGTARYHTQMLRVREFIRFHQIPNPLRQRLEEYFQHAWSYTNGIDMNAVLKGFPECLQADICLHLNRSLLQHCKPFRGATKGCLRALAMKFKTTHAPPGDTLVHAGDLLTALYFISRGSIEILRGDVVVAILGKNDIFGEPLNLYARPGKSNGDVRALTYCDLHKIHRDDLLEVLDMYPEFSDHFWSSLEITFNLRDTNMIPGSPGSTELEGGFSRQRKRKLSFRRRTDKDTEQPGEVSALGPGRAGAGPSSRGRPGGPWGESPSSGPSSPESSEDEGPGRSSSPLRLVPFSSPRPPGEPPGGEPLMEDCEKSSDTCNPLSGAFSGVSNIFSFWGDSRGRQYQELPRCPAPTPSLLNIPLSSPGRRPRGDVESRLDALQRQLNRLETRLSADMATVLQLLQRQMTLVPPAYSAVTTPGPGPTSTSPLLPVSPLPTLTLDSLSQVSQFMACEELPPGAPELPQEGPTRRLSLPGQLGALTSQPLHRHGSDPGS
row,SMILES,"hERG current change (%, negative = inhibition) at 10uM [%]"
1,CCN(Cc1ccccc1)c1ccc(/C=N/NS(=O)(=O)c2cccc([N+](=O)[O-])c2)cc1,10.3
2,COC(=O)c1sccc1NC(=O)Nc1ccccc1C,9.22
3,COc1cc(OC)c2c(C)cc(=O)oc2c1,15.4
4,CCn1ccnc1CN(C)C(=O)C1CCC(=O)N(CCc2cccc(F)c2)C1 (stereo not drawn),-50.7
5,Cc1cccc(C)c1NC(=O)CCS(=O)(=O)c1cccc2nsnc12,-4.59
6,COc1cccc(NC(=O)c2cc([N+](=O)[O-])ccc2NCc2cccnc2)c1,-44
7,Cc1ccc(S(=O)(=O)Oc2cccc(N3C(=O)C4CC=CCC4C3=O)c2)cc1 (stereo not drawn),-17.3
8,CCN(CC(=O)Nc1ccccc1OC)CC(=O)Nc1ccccc1C(F)(F)F,-5.29
9,CCOC(=O)c1cc2c(=O)n3ccccc3nc2n(CC2CCCO2)c1=NC(=O)/C=C/c1ccccc1 (stereo not drawn),-35.7
10,CCOc1ccc2oc(C(=O)NCc3nc4ccccc4[nH]3)c(C)c2c1,10.3
11,COc1ccc(CCC(C)N2CCc3ccccc3C2)cc1 (stereo not drawn),-61.7
12,COc1ccccc1CC(=O)Nc1c[nH]c(=O)[nH]c1=O,38.8
13,COC(=O)c1ccc2nc(C)cc(Nc3ccccc3C)c2c1.Cl,-47.5
14,Cc1c(CC(=O)N2C[C@H]3C[C@@H](C2)c2cccc(=O)n2C3)c(=O)oc2cc3occ(C(C)(C)C)c3cc12,-73.4
15,CC(C)c1nc(-c2ccc([N+](=O)[O-])cc2)cs1,1.87
16,Cc1ccc(CCNC(=O)C2CCN(S(=O)(=O)c3ccc4c(c3)NC(=O)CO4)CC2)cc1,-1.82
17,CN(C)c1nc(N)c([N+](=O)[O-])c(NCc2ccccc2)n1,4.16
18,CSc1ccc(CNC(C)C(O)c2ccccc2)cc1.Cl (stereo not drawn),-51.4
19,Cc1nn(C2CCS(=O)(=O)C2)c(Cl)c1/C=C/C(=O)OCC(=O)Nc1ccc2c(c1)OCO2 (stereo not drawn),7.01
20,CCCCn1c2ccc(C)cc2c2nnc(SCCN3CCCCC3)nc21,-74.3
21,O=C(OC(c1ccccc1)c1nccc2ccccc12)c1cc([N+](=O)[O-])cc([N+](=O)[O-])c1 (stereo not drawn),22.9
22,CC1CC(C)CN(CCCNC(=O)c2csc3c2CCCC3)C1 (stereo not drawn),-65

row,SMILES,"hERG current change (%, negative = inhibition) at 10uM [%]"
1,COc1ccc(CN2CCCC(C(=O)N3CCCCC3)C2)cc1OC.O=C(O)C(=O)O (stereo not drawn),-25.5
2,Cl.O=C(CN1CCCCC1)Nc1cccc(Cl)c1,-28.8
3,CCc1cccc(C)c1NC(=O)Cn1nc(C)n2cccc2c1=O,22.9
4,COc1cc(OC)cc(C(=O)NCC2CCCN(Cc3cccc(C(C)=O)c3)C2)c1 (stereo not drawn),-25.3
5,O=C(Nc1cccc(Br)c1)/C(=C\c1cccnc1)NC(=O)c1ccco1,-56.6
6,O=C(NCCc1ccccc1)/C(=C\c1cccc([N+](=O)[O-])c1)NC(=O)c1ccco1,-78.6
7,COc1ccc(S(=O)(=O)N(CC(=O)NCc2cccnc2)Cc2ccccc2)cc1,-76.5
8,CC(=O)c1ccc(NC(=O)CN2CCC(NC(=O)C3CCCCC3)CC2)cc1,-6.72
9,O=C(NCc1ccc(F)cc1)c1ccc2c(=O)n3c(nc2c1)CCCCC3,-36.7
10,COc1cccc(OC)c1OCCN1CCCC1,15.8
11,C(=C\c1ccncc1)/c1ccccc1,-10.6
12,CC1CCN(C(=O)CSc2nc(=O)n3ccccc3n2)CC1,8.67
13,CCN1C(=O)C(CC(=O)Nc2ccc(OC)cc2)N(CCCN2CCN(c3ccc(OC)cc3)CC2)C1=S (stereo not drawn),-68
14,O=C(CN1CCN(C(=O)C2CCCO2)CC1)Nc1cc(C(F)(F)F)ccc1Cl (stereo not drawn),-45.8
15,COc1ccc(-c2n[nH]c3c2C(c2ccc(OC)c(OC)c2)N(c2ccccc2)C3=O)cc1 (stereo not drawn),3.73
16,O=c1c(Cl)c(N2CCN(S(=O)(=O)c3ccc(F)cc3)CC2)cnn1-c1cccc(Cl)c1,-29.4
17,COc1ccc(C(C)NC(=O)c2ccc(Cl)cc2)cc1OC (stereo not drawn),0.0898
18,COc1ccc(C)cc1NC(=O)C(OC(=O)C1CC1)c1ccccc1 (stereo not drawn),-12
19,COC(=O)c1ccccc1NC(=O)c1ccc(COc2ccc(C)c(C)c2)o1,11.9
20,Cc1ccccc1C(OCC(O)CN1CCCCC1CCO)c1ccccc1 (stereo not drawn),-61.6
21,COc1ccc(CNn2c(-c3cccc(C)c3)nc3ccccc3c2=O)cc1OC,-73.6
22,CCc1ccc(N2CCN(C(=O)c3ccc4c(c3)OCO4)CC2)cc1,-50.3

row,SMILES,"hERG current change (%, negative = inhibition) at 10uM [%]"
1,O=S(=O)(NCc1ccc(C(F)(F)F)cc1)c1ccc(-n2cnnn2)cc1,-22.2
2,O=C(CSc1nnc(-c2ccccc2)n1Cc1ccco1)NCc1ccc2c(c1)OCO2,-14.5
3,O=C(N=C1c2ccccc2CN1c1ccccc1)c1cccc([N+](=O)[O-])c1,-1.72
4,O=C(NCCCN=C1NS(=O)(=O)c2ccccc21)c1ccc(S(=O)(=O)N2CCOCC2)cc1,4.24
5,N#Cc1ccc(-c2ccc(F)cc2)nc1SCC(=O)Nc1sc2c(c1C#N)CCC2,4.57
6,O=C(NCC1CCCO1)c1ccc(Cn2c(=S)[nH]c3ccccc3c2=O)cc1 (stereo not drawn),18.2
7,Cc1cccc(Nc2ncnc3nc[nH]c23)c1C,-12.5
8,CN1CCN(S(=O)(=O)c2ccc(CNC(=O)c3ccccc3)s2)CC1,23.1
9,O=C(c1ccc(Cl)c(S(=O)(=O)N2CCCCC2)c1)N1CCCC1,-7.02
10,O=C(CCCn1c(SCC(=O)NCC2CCCO2)nc2ccccc2c1=O)NCC1CCCO1 (stereo not drawn),-5.18
11,Cc1cccc(OCC(=O)Nc2ccccc2N2CCCCC2)c1C,-21.9
12,FC(F)(F)c1ccccc1CN1CCCC(N2CCN(c3ccccc3)CC2)C1 (stereo not drawn),-0.712
13,NC(=O)COC(=O)c1ccc(Cl)c(S(=O)(=O)N2CCCCCC2)c1,-4.36
14,COc1ccc(Cc2nc3ccc(C(=O)N(C)C(C)c4ccon4)cc3o2)cc1 (stereo not drawn),-3.64
15,CCOC(=O)N1CCN(Cc2nc3cc([N+](=O)[O-])ccc3n2C)CC1,-24.5
16,CCOC(=O)C1CCCN(C(=O)c2ccc(Cl)c(S(=O)(=O)N3CCCCCC3)c2)C1 (stereo not drawn),-70.7
17,C/C(=N\NC(=O)c1ccccc1O)C1C(=O)c2ccccc2C1=O,-0.25
18,COc1ccc(OC)c(-c2csc(NC(=O)Cc3ccccc3OC)n2)c1,-0.305
19,COc1ccc(CCNC(=S)N2CCN(S(=O)(=O)c3ccc(Cl)cc3)CC2)cc1,22
20,CC(C)CCNC(=O)CCn1nc(-c2ccc(Cl)cc2)ccc1=O,-54.6
21,COc1ccc(/C=N/NC(=O)c2ccn[nH]2)cc1COc1ccc(Cl)cc1,2.09
22,O=C(Nc1ccccc1OC(F)F)c1ccc(Br)o1,-20.9

row,SMILES,"hERG current change (%, negative = inhibition) at 10uM [%]"
1,CC(C)[C@H](NC(=O)OCc1ccccc1)C(=O)OCC(=O)N1CCN(c2ccc(F)cc2)CC1,-75.3
2,NC(=O)C1CCN(c2cc(Cl)ccc2[N+](=O)[O-])CC1,3.89
3,CCCCN1C(=S)NC[C@@H]1Cc1ccccc1,-11.8
4,Cn1c(SCC(=O)OCc2ccccc2)nnc1-c1ccco1,0.0583
5,COc1ccc(CCNc2cc(C)nc3c(-c4ccc(Cl)cc4)c(C)nn23)cc1OC,15.5
6,CC[n+]1c(/C=C2\C=C(C)CC(C)(C)C2)sc2ccccc21.[I-],-39.7
7,Cc1[nH]n(-c2ccccc2)c(=O)c1N=Nc1cccc(C(=O)O)c1,23.1
8,COc1ccc(CN(C(=O)CN2C(=O)c3ccccc3S2(=O)=O)C(C(=O)NCC2CCCO2)c2ccncc2)cc1 (stereo not drawn),-10.3
9,O=C(NCC(c1cccnc1)N1CCOCC1)C1CCCCC1 (stereo not drawn),5
10,Cc1ccc(C(=O)N/C(=C/c2cccc([N+](=O)[O-])c2)C(=O)NC(C)C)cc1,-51.8
11,Cc1ccccc1NC(=O)CN(C)S(=O)(=O)c1ccc(-c2ccc(=O)[nH]n2)s1,-78.6
12,COC(=O)C1=C(N)Oc2cc(C)n(CCc3ccccc3)c(=O)c2C1c1cccnc1 (stereo not drawn),-25.9
13,COc1ccc(C2c3ccc4ccccc4c3Oc3ncn(CCN4CCOCC4)c(=N)c32)cc1OC (stereo not drawn),-53.4
14,COc1ccc(CN2CCN(c3ccccn3)CC2)cc1OCc1ccccc1,-67.9
15,COc1c(Cl)cc(Cl)cc1C(=O)Nc1ccc(NC(=O)c2cccs2)cc1,13.2
16,O=C(Nc1ccc2c(c1)CCC2)c1cnc(Cl)c(Cl)c1,0.674
17,N#Cc1ccc(CSc2nnc(COc3ccccc3)n2-c2ccccc2)cc1,-52.3
18,CCOC(=O)C1(CCCc2ccccc2)CCN(C(=O)c2cc(C)nc(C)n2)CC1,-16.4
19,CCc1ccc(-c2cc(C)no2)cc1S(=O)(=O)NCCCN1CCN(c2ccccc2)CC1,1.91
20,O=C(/C=C/c1ccccc1)N(Cc1cccc(Cl)c1)C1CCS(=O)(=O)C1 (stereo not drawn),-25.6
21,O=C(NCCCn1ccnc1)c1cn(Cc2ccc(F)cc2)nn1,-9.7
